Laboratory results published in PubChem BioAssay.
For some assays here: Potency and affinity values are given separately. Calls of active or inactive are those of the source. Unless noted, no rule for the calls is given here.

Experiments:
[1] = antimalarial activity against Dd2 strain (AID 2302;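 active = growth inhibition above 50% at the single 2 µM test dose, taken to imply half-maximal potency below 2 µM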;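 also: 0% = DMSO untreated growth and 100% = chloroquine plus artemisinin killed control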); settings: P. falciparum Dd2 in RBCs, LDH growth readout, 72 h; at 2 µM; stronger effect = higher value
[2] = human hepatoma cell viability loss – ATP luminescence, cytotoxicity control for P. falciparum antimalarial project, primary screen (AID 2303;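 active = inhibition above 50%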;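 also: 0% = DMSO wells and 100% = digitonin-killed cells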); settings: HepG2 viability, 24-48 h, at 10 µM, stronger effect = higher value
[3] = target: L-lactate dehydrogenase (Plasmodium falciparum (isolate CDC / Honduras)) (UniProt Q27743); test: PfLDH activity inhibition – cell lysate, 3D7 strain, counter-screen for P. falciparum growth inhibition project (AID 2304);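 also: 0% = vehicle and 100% = reference inhibitor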; settings: P. falciparum 3D7 crude extract, LDH APAD/NBT absorbance; at 2 µM; stronger effect = higher value
[4] = inhibition of 3D7 malaria parasite growth – strain 3D7 (AID 2306);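 also: 0% = DMSO wells and 100% = chloroquine plus artemisinin control wells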; settings: P. falciparum 3D7 erythrocytic growth, LDH absorbance, 72 h; at 2 µM; stronger effect = higher value
[5] = target: Calcium-dependent protein kinase 1 (Plasmodium falciparum (isolate 3D7)) (UniProt P62344); test: PfCDPK1 kinase inhibitors, biochemical, TCAMS library (AID 1159585; cut-off not given, nearly all actives have IC50 up to about 0.98 µM;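 also: inhibitors leave more ATP so luminescence rises with inhibition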); settings: recombinant PfCDPK1, Kinase-Glo ATP depletion luminescence
[6] = target: Plasmodium falciparum protein kinase 6 (PK6, PF3D7_1337100) (UniProt Q8IDW1); test: PfPK6 kinase inhibitors, biochemical, TCAMS library (AID 1159586); settings: recombinant PfPK6, Kinase-Glo ATP depletion luminescence
[7] = target: Protein kinase 7 (PK7), Plasmodium falciparum 3D7 (PF3D7_0213400) (UniProt Q7YTF7); test: inhibition of Plasmodium PK7 catalytic activity – biochemical, TCAMS antimalarial set, Kinase-Glo luminescence (AID 1159587); settings: recombinant PfPK7, Kinase-Glo ATP depletion luminescence
[8] = target: Calcium-dependent protein kinase 4 (Plasmodium falciparum (isolate 3D7)) (UniProt Q8IBS5); test: PfCDPK4 kinase inhibitors, biochemical, TCAMS library (AID 1159588; cut-off not given, nearly all actives have IC50 up to about 0.91 µM); settings: recombinant PfCDPK4, Kinase-Glo ATP depletion luminescence
Calcium-dependent protein kinase 4 (Plasmodium falciparum (isolate 3D7)), sequence (Q8IBS5 whole entry, looked up): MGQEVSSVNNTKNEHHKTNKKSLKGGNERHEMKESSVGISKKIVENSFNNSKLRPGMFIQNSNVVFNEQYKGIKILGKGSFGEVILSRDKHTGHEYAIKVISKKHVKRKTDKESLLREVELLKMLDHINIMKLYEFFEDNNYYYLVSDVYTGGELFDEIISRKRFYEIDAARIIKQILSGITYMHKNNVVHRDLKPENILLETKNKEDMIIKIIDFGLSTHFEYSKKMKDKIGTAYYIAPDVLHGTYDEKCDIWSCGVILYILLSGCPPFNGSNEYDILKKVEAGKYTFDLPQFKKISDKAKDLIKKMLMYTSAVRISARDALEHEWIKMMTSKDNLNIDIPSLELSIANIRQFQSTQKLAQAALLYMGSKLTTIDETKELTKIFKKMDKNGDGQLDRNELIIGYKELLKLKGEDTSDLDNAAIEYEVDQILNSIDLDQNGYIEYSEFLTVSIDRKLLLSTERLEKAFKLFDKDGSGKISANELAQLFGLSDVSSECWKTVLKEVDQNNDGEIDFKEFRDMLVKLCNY

L-lactate dehydrogenase (Plasmodium falciparum (isolate CDC / Honduras)), sequence (Q27743 whole entry, looked up): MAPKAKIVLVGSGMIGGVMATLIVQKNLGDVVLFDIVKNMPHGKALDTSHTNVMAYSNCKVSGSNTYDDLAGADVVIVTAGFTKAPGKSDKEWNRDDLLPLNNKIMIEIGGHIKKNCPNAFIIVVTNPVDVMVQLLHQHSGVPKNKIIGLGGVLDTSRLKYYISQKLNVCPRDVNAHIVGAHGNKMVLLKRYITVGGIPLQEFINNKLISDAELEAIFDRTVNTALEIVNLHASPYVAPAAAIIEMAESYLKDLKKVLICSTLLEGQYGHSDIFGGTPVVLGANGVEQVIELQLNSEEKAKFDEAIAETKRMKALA
Calcium-dependent protein kinase 1 (Plasmodium falciparum (isolate 3D7)), sequence (P62344 whole entry, looked up): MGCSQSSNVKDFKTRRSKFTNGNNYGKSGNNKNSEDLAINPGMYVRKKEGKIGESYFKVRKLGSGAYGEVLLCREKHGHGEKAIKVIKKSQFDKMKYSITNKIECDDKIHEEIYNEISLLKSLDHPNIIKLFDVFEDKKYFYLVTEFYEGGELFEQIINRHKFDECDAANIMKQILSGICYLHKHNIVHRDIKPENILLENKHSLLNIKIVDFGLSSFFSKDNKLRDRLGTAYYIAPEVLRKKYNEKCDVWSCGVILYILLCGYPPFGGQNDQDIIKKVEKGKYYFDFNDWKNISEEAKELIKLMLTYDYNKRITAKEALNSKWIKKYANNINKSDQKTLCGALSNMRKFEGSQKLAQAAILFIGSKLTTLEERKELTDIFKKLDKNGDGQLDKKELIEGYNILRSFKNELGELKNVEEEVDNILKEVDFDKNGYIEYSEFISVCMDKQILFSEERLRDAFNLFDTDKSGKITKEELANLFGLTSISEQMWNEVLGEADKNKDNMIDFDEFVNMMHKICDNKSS
Protein kinase 7 (PK7), Plasmodium falciparum 3D7 (PF3D7_0213400), sequence (Q7YTF7 1-343): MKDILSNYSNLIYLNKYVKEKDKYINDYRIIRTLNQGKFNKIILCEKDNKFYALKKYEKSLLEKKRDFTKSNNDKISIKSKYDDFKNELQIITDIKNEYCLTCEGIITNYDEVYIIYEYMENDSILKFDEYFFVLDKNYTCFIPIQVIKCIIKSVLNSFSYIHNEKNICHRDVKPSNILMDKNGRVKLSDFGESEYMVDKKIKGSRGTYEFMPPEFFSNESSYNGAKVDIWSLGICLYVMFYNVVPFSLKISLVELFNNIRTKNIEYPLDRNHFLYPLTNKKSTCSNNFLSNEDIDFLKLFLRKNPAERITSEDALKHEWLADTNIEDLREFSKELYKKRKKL
Plasmodium falciparum protein kinase 6 (PK6, PF3D7_1337100), sequence (Q8IDW1 1-305): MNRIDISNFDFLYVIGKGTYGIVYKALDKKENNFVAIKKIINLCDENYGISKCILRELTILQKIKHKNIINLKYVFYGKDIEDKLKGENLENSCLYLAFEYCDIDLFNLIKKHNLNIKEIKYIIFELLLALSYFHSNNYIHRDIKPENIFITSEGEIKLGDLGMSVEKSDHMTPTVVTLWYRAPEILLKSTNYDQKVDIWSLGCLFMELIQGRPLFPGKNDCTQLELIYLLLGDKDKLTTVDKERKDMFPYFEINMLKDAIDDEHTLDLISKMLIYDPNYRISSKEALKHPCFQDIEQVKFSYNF

CCCCCC(C)C(C)c1cc(O)c2c(c1)OC(C)(C)CC2(O)c1ccccn1 (stereo unspecified)
active: growth inhibition [4] 98%
inactive: growth inhibition [1] 3% | inhibition [2] -2% | inhibition [3] -5% | outcome [5] | outcome [6] | outcome [7] | outcome [8]

COc1ccc2nccc([C@@H](O)CN3CCC(NCc4cn5cc(F)ccc5n4)CC3)c2c1
active: growth inhibition [4] 96%
inactive: growth inhibition [1] 5% | inhibition [2] 19% | inhibition [3] -5% | outcome [5] | outcome [6] | outcome [7] | outcome [8]

O=C(Nc1ccc(Cl)cc1)Nc1cccc(-c2cc(CNCCc3ccccc3)oc2-c2ccncc2)c1
active: growth inhibition [1] 92% | growth inhibition [4] 101%
inactive: inhibition [2] 40% | inhibition [3] 1% | outcome [5] | outcome [6] | outcome [7] | outcome [8]

COc1cc(Cc2cnc(N)nc2N)cc(OCc2cccc(C(=O)O)c2)c1OC
active: growth inhibition [4] 92%
inactive: growth inhibition [1] -3% | inhibition [2] 8% | inhibition [3] 4% | outcome [5] | outcome [6] | outcome [7] | outcome [8]

COc1cc2nc(NCCCOC(C)C)n3nc(-c4ccccc4)nc3c2cc1OC
active: growth inhibition [1] 97% | growth inhibition [4] 94%
inactive: inhibition [2] -3% | inhibition [3] -1% | outcome [5] | outcome [6] | outcome [7] | outcome [8]

CCOC(=O)c1ccc(NC(=O)Nc2ccc(-c3cccc(-c4nc5c(C)cccc5[nH]4)c3)cc2)cc1
active: growth inhibition [1] 100% | inhibition [2] 91% | growth inhibition [4] 101%
inactive: inhibition [3] -2% | outcome [5] | outcome [6] | outcome [7] | outcome [8]

CC(O)C1CCCCN1C(=O)c1cccc(-c2ccc(-c3nc4ccc(F)cc4[nH]3)cc2)c1 (stereo unspecified)
active: growth inhibition [1] 99% | growth inhibition [4] 101%
inactive: inhibition [2] 46% | inhibition [3] -6% | outcome [5] | outcome [6] | outcome [7] | outcome [8]

CCCc1cc(C(=O)N[C@@H](Cc2ccccc2)[C@H](O)CNC(C)(C)c2cccc(OC)c2)c(F)c(N2CCCC2=O)c1
inactive: inhibition [2] 7% | inhibition [3] 0% | outcome [5] | outcome [6] | outcome [7] | outcome [8]
active: growth inhibition [1] 98% | growth inhibition [4] 98%

Cc1noc(C)c1-c1cccc(CNCc2cccc(-c3ccc(-c4nc5ccccc5[nH]4)cc3)c2)c1
inactive: inhibition [2] 27% | inhibition [3] -2% | outcome [5] | outcome [6] | outcome [7] | outcome [8]
active: growth inhibition [1] 76% | growth inhibition [4] 100%

COc1cc(O)c2c(=O)c(OC)c(-c3cccc(Cl)c3OCC(=O)O)oc2c1OC
active: growth inhibition [4] 100%
inactive: growth inhibition [1] -2% | inhibition [2] -6% | inhibition [3] -1% | outcome [5] | outcome [6] | outcome [7] | outcome [8]

Nc1nc(N)c2c(Cl)c(CNc3cccc(C(=O)O)c3)ccc2n1
active: growth inhibition [1] 97% | inhibition [2] 69% | growth inhibition [4] 93%
inactive: inhibition [3] 7% | outcome [5] | outcome [6] | outcome [7] | outcome [8]

O=C(/C=C/c1ccc(Cl)c(Cl)c1)NCCCCN1CCCN(C(=O)Nc2cc(Cl)cc(Cl)c2)CC1
active: growth inhibition [4] 97%
inactive: growth inhibition [1] 1% | inhibition [2] 21% | inhibition [3] 2% | outcome [5] | outcome [6] | outcome [7] | outcome [8]

COc1ccc2ncc(Cl)c(N3CCC(CCNCc4ccc5c(n4)NC(=O)CS5)CC3)c2c1
inactive: inhibition [2] 33% | inhibition [3] 0% | outcome [5] | outcome [6] | outcome [7] | outcome [8]
active: growth inhibition [1] 82% | growth inhibition [4] 89%

COC1CCC(C(=O)Nc2ccc(-c3cccc(-c4nc5ccc(C(F)(F)F)cc5[nH]4)c3)cc2)CC1 (stereo unspecified)
inactive: growth inhibition [1] 48% | inhibition [3] -2% | outcome [5] | outcome [6] | outcome [7] | outcome [8]
active: inhibition [2] 69% | growth inhibition [4] 85%

COc1cc2c(cc1S(=O)(=O)c1ccc(NC(=O)Nc3ccc(F)cc3)cc1)CCN(C)CC2
inactive: inhibition [2] -1% | inhibition [3] -5% | outcome [5] | outcome [6] | outcome [7] | outcome [8]
active: growth inhibition [1] 55% | growth inhibition [4] 99%

Cc1cc(NN=Cc2cccc(Cl)c2)c2ccccc2n1
active: growth inhibition [1] 100% | growth inhibition [4] 100%
inactive: inhibition [2] 22% | inhibition [3] 0% | outcome [5] | outcome [6] | outcome [7] | outcome [8]

COc1ccccc1Nc1nc(C)cc(NCc2ccc(-c3c(C)noc3C)cc2)n1
inactive: growth inhibition [1] 13% | inhibition [2] 12% | inhibition [3] -6% | outcome [5] | outcome [6] | outcome [7] | outcome [8]
active: growth inhibition [4] 98%

Nc1ccc(-c2nc3ccc(-c4ccc5nc(-c6ccc(N)cc6)[nH]c5c4)cc3[nH]2)cc1
inactive: inhibition [2] 45% | inhibition [3] 6% | outcome [5] | outcome [6] | outcome [7] | outcome [8]
active: growth inhibition [1] 96% | growth inhibition [4] 101%

O=S(=O)(NCCN1CCCC1)c1ccc(-c2ccc(CNCc3ccsc3)cc2)cc1F
inactive: growth inhibition [1] 40% | inhibition [2] 27% | inhibition [3] 0% | outcome [5] | outcome [6] | outcome [7] | outcome [8]
active: growth inhibition [4] 96%

COc1ccc2nccc([C@@H](O)CN3CCC(NCc4cc5ccccc5cn4)CC3)c2n1
active: growth inhibition [4] 93%
inactive: growth inhibition [1] 14% | inhibition [2] 3% | inhibition [3] -2% | outcome [5] | outcome [6] | outcome [7] | outcome [8]

CCCCNc1nccc2ccc(-c3ccncc3)cc12
active: growth inhibition [4] 93%
inactive: growth inhibition [1] 1% | inhibition [2] 6% | inhibition [3] 1% | outcome [5] | outcome [6] | outcome [7] | outcome [8]

O=C(NCC1CCN(CCN2CCc3ccc4c(c3C2)OCO4)CC1)c1ccc(-c2ccc(C(F)(F)F)cc2)cc1
inactive: growth inhibition [1] 34% | inhibition [3] -5% | outcome [5] | outcome [6] | outcome [7] | outcome [8]
active: inhibition [2] 66% | growth inhibition [4] 93%

CC(=NN=C(N)N)C(=O)Nc1ccc(Cl)c(Cl)c1
inactive: inhibition [2] -3% | inhibition [3] 0% | outcome [5] | outcome [6] | outcome [7] | outcome [8]
active: growth inhibition [1] 97% | growth inhibition [4] 101%

CCC(Cc1ccccc1)c1cc(O)c(Cc2ccc(-c3ccccc3)cc2)c(=O)o1 (stereo unspecified)
active: growth inhibition [4] 89%
inactive: growth inhibition [1] -3% | inhibition [2] 3% | inhibition [3] -1% | outcome [5] | outcome [6] | outcome [7] | outcome [8]

CC1CCCN(C(=O)c2cc(-c3ccccn3)nc3c(Cl)cccc23)C1 (stereo unspecified)
inactive: growth inhibition [1] 9% | inhibition [2] 2% | inhibition [3] -5% | outcome [5] | outcome [6] | outcome [7] | outcome [8]
active: growth inhibition [4] 86%

Cc1cc(NC(=O)c2ccco2)ccc1OC1CCN(Cc2ccc(F)cc2)C1 (stereo unspecified)
inactive: inhibition [2] 5% | inhibition [3] 5% | outcome [5] | outcome [6] | outcome [7] | outcome [8]
active: growth inhibition [1] 92% | growth inhibition [4] 96%

Cc1cccc(NC(=O)c2cnc(N3CCN(c4ccncc4)CC3)c(Cl)c2)c1
active: growth inhibition [1] 54% | growth inhibition [4] 100%
inactive: inhibition [2] 36% | inhibition [3] -2% | outcome [5] | outcome [6] | outcome [7] | outcome [8]

Cn1cnc2c(SCc3ccc(OCc4ccccc4)cc3)ncnc21
inactive: inhibition [2] 1% | inhibition [3] -6% | outcome [5] | outcome [6] | outcome [7] | outcome [8]
active: growth inhibition [1] 87% | growth inhibition [4] 95%

CCN(CC)C(=O)C1CCCN(c2cc(C)nc(Nc3ccc(Cl)cc3)n2)C1 (stereo unspecified)
active: growth inhibition [1] 64% | growth inhibition [4] 94%
inactive: inhibition [2] 13% | inhibition [3] 1% | outcome [5] | outcome [6] | outcome [7] | outcome [8]

Cc1nc(-c2ccc3c(c2)CCN(CCC2CCC(NC(=O)c4cc5cccc(Cl)c5[nH]4)CC2)CC3)no1 (stereo unspecified)
active: growth inhibition [4] 100%
inactive: growth inhibition [1] 46% | inhibition [2] 36% | inhibition [3] 2% | outcome [5] | outcome [6] | outcome [7] | outcome [8]

COc1cc(C2=NN(S(=O)(=O)c3c(C)cc(C)cc3C)CCCC2)ccc1Cl
inactive: inhibition [2] 9% | inhibition [3] 1% | outcome [5] | outcome [6] | outcome [7] | outcome [8]
active: growth inhibition [1] 76% | growth inhibition [4] 85%

O=C(/C=C/c1ccc(Cl)c(Cl)c1)NCCCCCCN1CCN(C(=O)Nc2ccc(Cl)c(C(F)(F)F)c2)CC1
inactive: growth inhibition [1] 43% | inhibition [2] 47% | inhibition [3] -6% | outcome [5] | outcome [6] | outcome [7] | outcome [8]
active: growth inhibition [4] 99%

OCC1CCN(Cc2cccc(C#Cc3cc4ncnc(Nc5ccc(OCc6cccc(F)c6)c(Cl)c5)c4s3)n2)CC1
inactive: inhibition [2] 41% | inhibition [3] 1% | outcome [5] | outcome [6] | outcome [7] | outcome [8]
active: growth inhibition [1] 95% | growth inhibition [4] 99%

CCN(CC)CCCn1c(N)c(-c2nc3ccccc3[nH]2)c2nc(C#N)c(C#N)nc21
inactive: inhibition [2] 8% | inhibition [3] 2% | outcome [5] | outcome [6] | outcome [7] | outcome [8]
active: growth inhibition [1] 99% | growth inhibition [4] 100%

c1cc(CNCC2CCN(CC3CCCCC3)CC2)cc(-n2ccnc2)c1
inactive: inhibition [2] 18% | inhibition [3] -1% | outcome [5] | outcome [6] | outcome [7] | outcome [8]
active: growth inhibition [1] 99% | growth inhibition [4] 102%

COc1ccccc1CNC(=O)c1cc(Br)cc(N2CCN(c3ccncc3)CC2)c1
active: growth inhibition [1] 76% | growth inhibition [4] 95%
inactive: inhibition [2] 43% | inhibition [3] 0% | outcome [5] | outcome [6] | outcome [7] | outcome [8]

Cc1ccc(NC(=O)c2ccc(NCCCN(C)Cc3ccccc3)c([N+](=O)[O-])c2)cc1F
active: growth inhibition [1] 61% | growth inhibition [4] 101%
inactive: inhibition [2] 12% | inhibition [3] -7% | outcome [5] | outcome [6] | outcome [7] | outcome [8]
